Bioassay records from PubChem.
3CLpro inhibitor: SARS-CoV 3CLpro protease inhibition; P0C6X7; inhibition, % at 6 µM; recombinant SARS-CoV 3CLpro, quenched FRET peptide cleavage; actives 0.14% (n = 290,000); in the data active = inhibition above about 12%
BH1578 lux ind: inducers of Vibrio cholerae quorum light production without autoinducers | actives 0.16% (n = 350,000) | activation, % at 18.7 µM | V. cholerae BH1578 lux reporter, luminescence, 6 h; in the data active = activation mostly above about 9.7%, no sharp cut-off; inconclusive = no clear call, values can overlap the other calls; inactive = mostly below about 3.7%
PrPC surface inh: reduces human prion protein on the cell surface | P04156 | cell surface PrPC, TR-FRET read-out | inhibition, % at 13.8 µM | actives 0.43% (n = 370,000) | AID 720596; in the data active = inhibition above about 24%; note: 0% = median of the test wells and 100% = reference compound wells
PriA SSB inh: blocks PriA binding to SSB C-terminal tail | AlphaScreen SSBct-PriA binding, biotinylated peptide | inhibition, % at 33 µM | actives 0.6% (n = 430,000) | AID 1272365; in the data active = inhibition mostly above about 37%, no sharp cut-off; inactive = mostly below about 20%;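 note: plate controls were negative control peptide for no effect and reference peptide for full effect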
PrP UTR inh: inhibition of PrP 5' UTR reporter expression; cell-based PrP 5' UTR mRNA reporter, plate reader; inhibition, % (concentration not given with the values); actives 0.35% (n = 340,000); in the data active = inhibition above about 52%; note: 0 = median of the neutral control wells
PfHsp40 yeast: rescue of PfHsp40-mediated yeast toxicity | growth rescue, % at 12.5 µM | S. cerevisiae expressing PfHsp40, growth rescue, ATP luminescence | actives 0.68% (n = 340,000) | AID 504582; in the data active = growth rescue above about 28%, passing the limit was not always enough; inconclusive = no clear call, values can overlap the other calls;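 note: yeast W303a lacking pdr1 and pdr3 grown in galactose medium; growth measured after three days at 30 °C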
PrPC confirm: cell surface PrPC inhibition, TR-FRET confirmation. shares compounds with PrPC surface inh. cell surface PrPC level. inhibition, % at 13.8 µM. actives 65% (n = 1,500). AID 743200; in the data active = inhibition above about 25%
LD9 tox: counter-screen for PrPc inhibitors: cytotoxicity in LD9 cells | AID 743201 | actives 29% (n = 1,500) | shares compounds with PrPC surface inh | inhibition, % at 13.8 µM | luminescence viability; in the data active = inhibition above about 9.5%
The depositor's hits bear a star; i = inactive; u = inconclusive; x = no result given. In the library only some 1.6% were active in any assay of this set; here they are far more common.

SMILES | 3CLpro inhibitor | BH1578 lux ind | PrPC surface inh | PriA SSB inh | PrP UTR inh | PfHsp40 yeast | PrPC confirm | LD9 tox
O=C1OC[C@H]2CCCN2C(=O)[C@@H](CC(=O)N(CCO)Cc2ccccc2)C/C=C/CC[C@@H]1Cc1ccc(F)cc1 | x | x | x | -10 | x | x | x | x
N=C1C(c2ccccc2)=C(O)CN1c1ccccc1 | -2 | i | 29* | -6 | -20 | 0 | 8 | -1
CSc1ccc(-c2sc(Nc3ccccc3)n[n+]2-c2ccccc2)cc1 | -2 | i | x | 3 | -11 | 2 | x | x
Cc1c(-c2nc(-c3ccc(Br)cc3)cs2)nnn1-c1ccccc1 | x | x | x | -4 | x | x | x | x
Cc1cc(N/N=C/c2cccc([N+](=O)[O-])c2)nc(-n2nc(C)cc2C)n1 | 3 | 0 | 2 | i | -23 | 4 | x | x
CC(=O)Nc1ccc(-c2ccnc(-c3ccc(NC(C)=O)cc3)n2)cc1 | -3 | -1 | 58* | -4 | -17 | 0 | 56* | -5
CCOC(=O)c1ccc(NC(=O)/C=C/C2=Cc3ccccc3OC2)cc1 | x | x | x | -1 | x | x | x | x
NC(=O)CC(NC(=O)Cc1cccc2ccccc12)c1ccc(NCc2ccccc2)c([N+](=O)[O-])c1 (stereo unspecified) | x | -3 | -12 | 7 | -25 | 0 | x | x
CN(C)S(=O)(=O)Oc1ccc2c(c1)OCO2 | x | x | x | -22 | x | x | x | x
CCN(CC)S(=O)(=O)c1cc(C(=O)Nc2cccnc2)ccc1Cl | 2 | 0 | -6 | 7 | -50 | -2 | x | x
C[C@@H]1COC(=O)[C@H](Cc2ccc(F)cc2)C/C=C\C[C@@H](CC(=O)NCCO)C(=O)N1 | x | i | 44* | 7 | -21 | -1 | 7 | -3
COc1ccc(-c2cc3ccccc3n2CC(O)CN2CCCCC2)cc1 (stereo unspecified) | 1 | i | 4 | 8 | -17 | -1 | x | x
c1cncc(-c2noc(C3CNC3)n2)c1 | x | x | x | -5 | x | x | x | x
O=C(Nc1ccc(Br)c(C(F)(F)F)c1)c1ccc(C(F)(F)F)cc1 | 4 | 0 | -4 | -24 | x | x | x | x
C=C1C(=O)C23C(O)C1CCC2C12CCCC(C)(COC(C)=O)C1C(O)C3(O)OC2 (stereo unspecified) | x | i | 75* | -8 | -30 | -1 | 77* | 93*
CNc1ncc(C(=O)c2ccc(Br)cc2)s1 | 2 | 0 | 26* | -9 | -56 | 2 | 46* | -2
COc1ccccc1C(=O)NCCC(=O)Nc1nc2ccccc2[nH]1 | x | i | 2 | -3 | -17 | 0 | x | x
Cc1cc(N(C)C)n2ncc(-c3ccccc3Cl)c2n1 | x | x | x | -16 | x | x | x | x
Cc1nc(-c2ccccc2)sc1CNC(=O)c1ccccn1 | x | x | x | -2 | x | x | x | x
Cc1ccc(Nc2nc(NCc3ccco3)c3ccccc3n2)cc1 | -1 | -1 | 35* | 4 | -88 | 2 | 43* | 24*
O=C(NCc1ccccn1)c1coc(=O)c(Br)c1 | -4 | i | 27* | 8 | -12 | -1 | -2 | 0
Cc1ccc(C)c(OC(C)C(=O)Nc2ccc(S(=O)(=O)Nc3nccs3)cc2)c1 (stereo unspecified) | -3 | -1 | 1 | 5 | -24 | 0 | x | x
C/C(N)=C(/C#N)C(=O)CSc1nc2ccccc2c(=O)n1Cc1ccc(C)cc1 | -1 | -1 | 27* | 2 | -6 | 0 | 7 | -2
O=S(=O)(c1ccccc1)N1CCN(C2CC2)CC1Cc1ccccc1 (stereo unspecified) | x | x | x | -6 | x | x | x | x
Cc1ccc(Cn2c(SCC(=O)N3CC(=O)Nc4ccccc43)nc3ccccc3c2=O)cc1 | 4 | 0 | 29* | -19 | -34 | 0 | 45* | -2
SMILES | 3CLpro inhibitor | BH1578 lux ind | PrPC surface inh | PriA SSB inh | PrP UTR inh | PfHsp40 yeast | PrPC confirm | LD9 tox
O=C(C1=C(O)C(=O)N(CCN2CCOCC2)C1c1cccc(Br)c1)c1cc2ccccc2o1 (stereo unspecified) | 3 | -2 | 75* | 0 | -15 | 0 | 130* | 1
Cc1csc(NC(=O)CSc2nc(C(C)C)nc3c2c(=O)n(C)c(=O)n3C)n1 | 0 | -2 | 27* | -12 | -8 | 0 | 20 | 8
Cc1ccc(NC(=S)NC(=O)c2sc3ccccc3c2Cl)c(C(=O)O)c1 | 2 | x | x | x | x | x | x | x
CCOc1ccccc1C(=O)N1CCN(c2ccccn2)CC1 | x | x | x | 52 | x | x | x | x
Cc1ccc(Nc2c(-c3ccccn3)nc3cccc(C)n23)cc1 | 2 | i | 30* | 101 | 26 | 0 | 18 | 40*
c1c2c(cc3sc(N4CCN(c5nc6cc7c(cc6s5)OCCO7)CC4)nc13)OCCO2 | x | x | x | -1 | x | x | x | x
Cc1noc(C)c1CC(=O)NCc1ccco1 | x | x | x | -2 | x | x | x | x
Cc1cc2ccccc2n1CCNC(=O)c1ccc(S(=O)(=O)N2CCOCC2)cc1 | 7 | 1 | 27* | 33 | -61 | -1 | 12 | 2
O=c1[nH]c(=O)n(Cc2ccco2)c2c1C(C(F)(F)F)(C(F)(F)F)N=C(CCc1ccccc1)N2 | 3 | i | 56* | -4 | x | 2 | 72* | 2
O=S(=O)(N=C(Nc1ccccc1F)c1ccccc1)c1ccccc1 | x | x | x | -13 | x | x | x | x
COc1cccc(NC(=O)CCSc2ccc3ccccc3n2)c1 | -2 | i | 68* | -15 | -28 | 2 | 84* | -7
CCc1ccc2c(c1)C(NC(C)=O)C(=O)N2CC (stereo unspecified) | 4 | 0 | -8 | -10 | 14 | 0 | x | x
Cn1nc(C(=O)NCc2ccc(Cl)cc2)ccc1=O | x | x | x | -5 | x | x | x | x
COc1cc(NC(=O)c2cccc3c(-c4cccnc4)coc23)cc(OC)c1OC | x | 0 | 30* | x | x | x | 25* | 43*
COc1cccc(C(=O)N2CCN(c3ccc(Nc4ccccn4)nn3)CC2)c1OC | x | x | x | 37 | x | x | x | x
C[C@H]1COc2c3ccc(I)cc3nn21 | x | x | 47* | x | x | x | 70* | -6
O=S(=O)(NC1c2cccc3cccc(c23)C1N1CCN(CCO)CC1)c1ccccc1 (stereo unspecified) | -3 | i | 34* | -5 | -4 | 0 | 16 | 4
CC(=O)c1ccc(CCCCCCCCCC(=O)O)s1 | 6 | 5 | 76* | 0 | 1 | 2 | 68* | -10
Cc1ccc(Nc2nc(N3CCOCC3)nc(N3CCN(c4ccccc4)CC3)n2)cc1 | x | x | x | -20 | x | x | x | x
Cc1nc(SCc2ccccc2)[nH]c(=O)c1CC(=O)NCCc1ccc(S(N)(=O)=O)cc1 | x | x | x | -8 | x | x | x | x
Cn1c(=O)cc(OCCCC(=O)Nc2cc(Br)ccn2)c2ccccc21 | x | x | 31* | x | x | x | 47* | 15*
CCOC(=O)CSc1ccc2ccccc2n1 | 3 | -1 | 28* | -25 | -10 | 2 | 61* | -7
CCOC(=O)c1[nH]c2ccccc2c1NC(=S)Nc1ccc(C(F)(F)F)cc1 | x | x | x | 25 | x | x | x | x
O=C(Nc1ccc([N+](=O)[O-])cc1)Nn1cnnc1 | -4 | 0 | 37* | -4 | -13 | -2 | -1 | 1
